Here are results for nine compounds from PubChem BioAssay AID540355 (National Center for Advancing Translational Sciences (NCATS), 2011).

The other results are listed elsewhere or left out. Inconclusive results are not listed. Active and inactive are the calls of the source. Calls come from the whole dose curve; as a rule, active = well fitted inhibition curve with a large enough effect; inconclusive = small, poorly fitted or top-dose-only effect; inactive = no such curve, though single readings can be large or run the other way.

Sequence of 4'-phosphopantetheinyl transferase Sfp (Bacillus subtilis (strain 168)) (P39135 whole entry, looked up): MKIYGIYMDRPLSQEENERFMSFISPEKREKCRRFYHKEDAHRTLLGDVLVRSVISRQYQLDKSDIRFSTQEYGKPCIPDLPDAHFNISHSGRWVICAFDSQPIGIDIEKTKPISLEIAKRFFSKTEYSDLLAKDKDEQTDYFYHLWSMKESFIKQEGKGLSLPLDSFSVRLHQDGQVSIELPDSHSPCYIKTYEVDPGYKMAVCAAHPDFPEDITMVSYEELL

The target in this assay is 4'-phosphopantetheinyl transferase Sfp (Bacillus subtilis (strain 168)) (UniProt P39135). In words: Gel-Based Assay for Inhibitos of Bacillus subtilis Sfp phosphopantetheinyl transferase (PPTase): Chemistry Optimization Followup. As to conditions: purified Sfp PPTase, gel-based product detection; series mostly up to 250 µM. From the text:
The covalent attachment of a phosphopantetheinyl (4'-PP) arm to a variety of synthases and other proteins is a key posttranslational protein modification. The 4'-PP is installed on the proteins post-translationally from coenzyme A (CoA) on a conserved serine residue by action of phosphopantetheinyl transferase (PPTase) enzymes. Phosphopantetheinylation is essential for synthase activity, and removal of the PPTase gene precludes natural product synthesis in microorganisms, or in the case of fatty acid biosynthesis, renders the organism unviable. PPTase enzymes belong to a distinct structural superfamily. Within bacteria, these enzymes are grouped into two classes based upon primary structure, the AcpS-Type and Sfp-Type PPTases.
Sfp-type PPTases, corresponding to an activator of surfactin production in Bacillus subtilis, are responsible for modifying type I polyketide and nonribosomal peptide synthases of prokaryotes. Sfp-type PPTases are responsible for the activation of a variety of pathogen-associated virulence factors. Among these compounds are toxins such as mycolactone from Mycobacterium ulcerans, siderophores such as vibriobactin from Vibrio cholerae or mycobactin from Mycobacterium tuberculosis, as well as the mycolic acids which form the waxy cell wall of Mycobacteria. The biosyntheses of these natural products are considered attractive targets for drug design.
In this assay, compounds were evaluated by monitoring of fluorescence transfer to whole carrier protein substrates via polyacrylamide gel electrophoresis. See Yasgar, et al. (PMID: 20094656) for further details on assay. This assay was used to evaluate follow-up compounds from the primary screen (AID: 1490).
NIH Chemical Genomics Center [NCGC]
NIH Molecular Libraries Probe Centers Network [MLPCN]
Assay Submitter (PI): Michael Burkart, University of California, San Diego
A DMSO solution of confirmed hits (0.5 microL) was added to a 1.33X enzyme solution (15 microL, containing 26.6 nM Sfp, 66 mM HEPES, 13.3 mM MgCl2, 0.0133% NP-40, 0.133% BSA, pH 7.6). After a 10 minute incubation, the enzymatic reaction was initiated by the addition of 4 X substrate solution (4 microL, containing 50 microM Rhodamine CoA and 50 microM apo-Actinorhodin-ACP). The reactions were terminated after a 30 minute incubation at room temperature by the addition of 2X quench solution (20 microL, containing 4 M Urea, 25 mM EDTA, 0.004% phenol red, pH 8.0). Samples were separated under native conditions on a 20% polyacrylamide gel using standard Laemmli conditions. Following the run, gels were imaged with a Chemi-Doc Plus imager (Bio-Rad, Hercules, CA) and band intensity quantified using the ImageJ software package. Pixel density values were normalized to control wells (SCH202676) and fit with the 4-parameter Hill equation using in-house tools.
For `Cc1cc(C)nc(NC(=S)N2CCN(c3cccc(C(F)(F)F)c3)CC2)c1`, the Potency was 1.58 µM (active).
For `COc1ccnc(NC(=S)N2CCN(c3ncc(C(F)(F)F)cc3Cl)CC2)c1`, the Potency is 3.02 µM (active).
Consider `Cc1cc(C)nc(NC(=S)N2CCN(c3cccc(C#N)c3)CC2)c1`, for which the Potency was 10 µM (active).
For `COc1cccc(NC(=S)N2CCN(c3ccc(Cl)cc3Cl)CC2)n1` the value was “inactive”; for `Cc1ccc(N2CCN(C(=S)Nc3cc(C)ccn3)CC2)cc1`, 3.16 µM (active).
For `FC(F)(F)c1cccc(N2CCN(C(=S)Nc3ccncc3)CC2)c1` the value was “inactive”; for `COc1cccc(NC(=S)N2CCN(c3ccccc3C(F)(F)F)CC2)n1`, “inactive”; for `Cc1cc(C)nc(NC(=S)N2CCN(c3ccc(Cl)cc3C(F)(F)F)CC2)c1`, 6.75 µM (active).
Consider `Cc1cc(C)nc(NC(=S)N2CCN(c3ccc4nonc4c3)CC2)c1`, for which the Potency is 10 µM (active).
